Sampled rows, rich in hits. Any-hit rate of the full collection: about 2.7%.
MPTP inh = mitochondrial permeability transition pore inhibitors, primary screen, biochemical, isolated mouse mitochondria, absorbance. Ca2+ swelling absorbance, 30 min. AID 602449, 2012. inhibition, % at 10 µM. hit rate 1.4% among 360,000;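 active means inhibition of 50% or more, scaled per plate between neutral and stimulator controls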;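 further: 0% = DMSO wells given calcium and 100% = 1 mM EGTA wells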
NadD inh = inhibitors of S. aureus NadD, primary screen, biochemical, colorimetric, uHTS | Nicotinate-nucleotide adenylyltransferase NadD (Staphylococcus aureus N315) | purified NadD enzyme, colorimetric absorbance read-out | inhibition, % at 20 µM | hit rate 0.78% among 360,000; in the data active means inhibition above about 26%
aDG glyco act = activators of alpha-DG glycosylation, primary screen, uHTS, Pro5-aDG cells, AlphaScreen; alpha-DG glycosylation AlphaScreen (IIH6); 0% Pro5, 100% B10-LARGE cell signal; activation, % at 10 µM; hit rate 0.22% among 360,000;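 active means activation of at least 8% versus controls, or a plate z-score of at least 8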;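 further: Pro5 are CHO cells carrying HIG-tagged alpha-DG that lacks glycosylation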
H9c2 TAG inh = inhibitors of triacylglycerol accumulation, primary screen, cell-based, uHTS, fluorescence, H9c2. H9c2 cells, Nile Red lipid (TAG) fluorescence; cells loaded with 200 µM oleic acid. inhibition, % at 12.5 µM. AID 651582, 2012. hit rate 0.66% among 230,000;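 active means pattern-corrected inhibition of lipid staining of at least 50% with the nuclear-stain viability signal not falling by more than 50%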;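 further: 0% = DMSO wells and 100% = triacsin C control wells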
* = called active by the depositor.

For C=CCN1C(=O)/C(=C2/Sc3ccc(OC)cc3N2C)SC1=NCc1ccccc1 the results were MPTP inh 2, NadD inh 11, aDG glyco act 0 and H9c2 TAG inh -5.
For Cc1c(C(=O)N2CCN(S(=O)(=O)c3cc(F)ccc3F)CC2)oc2ccccc12 the results were MPTP inh 0, NadD inh -3, aDG glyco act 0 and H9c2 TAG inh 13.
Screening O=C(Nc1nc(-c2ccccn2)cs1)c1cccc(-n2cnnn2)c1 returned MPTP inh 0, NadD inh 10, aDG glyco act 0 and H9c2 TAG inh 73*.
Screening COc1ccc(-c2cn3cc(C)ccc3n2)cc1Br returned MPTP inh -4, NadD inh -3 and aDG glyco act 94*.
`O=C1N=c2ccccc2=C1c1sc(Nc2ccc(O)cc2)nc1O` gave MPTP inh 1, NadD inh 33*, aDG glyco act 0 and H9c2 TAG inh 7.
COC(=O)C(C)n1cnc2c(nnn2-c2cccc(OC)c2)c1=O (configuration not stated) was read as MPTP inh -1, NadD inh -1 and aDG glyco act 0.
For C=C(C(=O)c1ccccc1)C(C)C(=C)C(=O)c1ccccc1 the results were MPTP inh -1, NadD inh -6, aDG glyco act 0 and H9c2 TAG inh 55*.
For Cn1c(=O)c2c(nc(NCc3ccco3)n2C)n(C)c1=O the results were MPTP inh -2, NadD inh -5 and aDG glyco act 0.
Screening O=C(c1cc(Br)c(Br)s1)N1CCc2ccccc2C1 returned MPTP inh -1, NadD inh -4, aDG glyco act 0 and H9c2 TAG inh -5.
Cc1[nH]c2ccccc2c1CCNC(=O)c1ccc2c(c1[N+](=O)[O-])C(=O)c1ccccc1C2=O was read as MPTP inh -1, NadD inh 40*, aDG glyco act 0 and H9c2 TAG inh 24.
COCCN1C[C@@H](CO)O[C@@H](n2cnc3c(NC4CCC4)ncnc32)C1 was read as MPTP inh 1, NadD inh -6, aDG glyco act 0 and H9c2 TAG inh 1.
CCOC(=O)C1=C(c2ccccc2)N=c2s/c(=C\c3ccc(O)cc3)c(=O)n2C1c1cccs1 (configuration not stated) was read as MPTP inh 5, NadD inh 35* and aDG glyco act -1.
Screening CCOc1cc2nc(-c3ccc(OC)c(OC)c3)nc(NCCCN3CCOCC3)c2cc1OC returned MPTP inh -1, NadD inh -4, aDG glyco act 0 and H9c2 TAG inh 56*.
For Cc1cc(/C=N/Nc2ccc([N+](=O)[O-])cn2)c(C)n1-c1ccccc1 the results were MPTP inh -2, NadD inh 31*, aDG glyco act 0 and H9c2 TAG inh 3.
For Cc1cccc(CSc2cccc3cccnc23)c1 the results were MPTP inh 1, NadD inh 4, aDG glyco act 0 and H9c2 TAG inh 50*.
`CC1CCCC(CC(N)=O)CC1` (configuration not stated) gave MPTP inh 1, NadD inh -1, aDG glyco act 0 and H9c2 TAG inh -5.
`CN1CCN(c2ccccc2NC(=O)c2cccc(OCc3ccccc3)c2)CC1` gave MPTP inh 1, NadD inh -7 and aDG glyco act 1.
Screening CN([C@@H](Cc1ccc(OS(=O)(=O)c2cccc3cnccc23)cc1)C(=O)N1CCN(c2ccccc2)CC1)S(=O)(=O)c1cccc2cnccc12 returned MPTP inh 1, NadD inh 32*, aDG glyco act 0 and H9c2 TAG inh 29.
CC(OC(=O)c1c2c(nc3ccccc13)/C(=C\c1ccc3c(c1)OCO3)CCC2)C(=O)Nc1ccc(S(N)(=O)=O)cc1 (configuration not stated) was read as MPTP inh 0, NadD inh 44*, aDG glyco act 0 and H9c2 TAG inh 13.
O=C1C=C(Nc2ccccc2)c2ccccc2C1=O was read as MPTP inh 4, NadD inh 6, aDG glyco act 11* and H9c2 TAG inh -8.
`COc1ccc(S(=O)(=O)N2CC=C(c3ccccc3)CC2)cc1OC` gave MPTP inh 2, NadD inh 0, aDG glyco act 0 and H9c2 TAG inh 0.
COc1cc([N+](=O)[O-])cc(/C=N/NC(=O)C(C)Nc2cccc3ccccc23)c1O (configuration not stated) was read as MPTP inh 9, NadD inh 48* and aDG glyco act 0.

Screens deposited in PubChem BioAssay by Sanford-Burnham Center for Chemical Genomics.
